Among the data in PubChem BioAssay (NCI) are growth values, retold here.

Compounds without any hit were thinned out: in the full panel of roughly 83,000, 20% have a hit.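 Single-concentration screen, 48 h exposure, 96-well plates. Endpoint: percent growth. Below 10 = active.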 A number with no mark means an inactive call.

The assay concerns LOX IMVI melanoma. In words: NCI-60 one-dose screen, 48 h (100 = growth as untreated, 0 = no growth, -100 = all killed). To be noted: 10 µM.
Turning to `CCC(=O)Oc1c(C)cc(O)c2ccccc12`, the growth was 75%.

For `COCC(N)=O`, the growth was 99.7%.

Consider `Cc1cc(C)cc(OCC(=O)O)c1`, for which the growth was 98.7%.

As to `CCOC(OCC)C(=O)c1ccccc1`, the growth was 95.4%.

For the compound `Cc1ccnc(Nc2nc3ccccc3[nH]2)n1`, the growth was 97.9%.

In the case of `O=C(NC(=S)N1CC=CCC1)c1ccccc1`, the growth was 107%.

Consider `COc1cc(OC)c(NC(=O)C(Sc2nc(C)cc(C)c2C#N)c2ccccc2)cc1Cl` (stereo unspecified), for which the growth was 89.6%.

With `O=S(=O)(O)c1cccc2cccnc12`, the growth was 107%.

As for `CC(C)(CC(=O)O)CC(=O)O`, the growth is 104%.

As for `CC(=O)N(C)N=Nc1ccc(C)cc1`, the growth is 98.1%.

Turning to `CC(=O)c1cccs1`, the growth is 93.1%.

`CSCC[C@@H]1C(=O)N(C)[C@H](C(C)(C)C)N1C(=O)c1ccccc1`: the growth was 95.4%.

As for `CC1=CC(=Nc2ccc(N(C)C)cc2)C=C(C)C1=O`, the growth is 46.4%.

Take `OC(CCN1CCCCC1)(c1ccccc1)c1ccccc1`: the growth is 97.2%.

`CCOC(=O)c1ccc(NC(=O)Nc2nccs2)cc1`: the growth was 11.9%.

For the compound `O=CNCCc1ccccc1`, the growth is 109%.
